# Measured values: PubChem BioAssay (EPA / NIEHS)
# Inconclusive results are not listed. The source made the active and inactive calls. How the source made its calls, unless noted: active means hit-call score of the fitted dose curve at least 0.9, where 1 is the maximum; inconclusive means response in the unintended direction; inactive means score below 0.9.
# Test system: not listed separately
# Assay: CCTE_Deisenroth_DEVTOX-GLR_legacy_CellCount: (Legacy) Viability Assessment in CCTE's DevTox GLR-Endo Assay, Deisenroth Lab (AID 2284331; active means hit-call score of the fitted dose curve at least 0.9, where 1 is the maximum; inactive means score below 0.9)
# Settings: actives raise or lower the signal
# Method in brief: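 Viability is taken from imaged nuclei counts in fixed RUES2-GLR cultures after 48 h of differentiation under two 24 h-spaced chemical exposures, 10 concentrations from 1 nM to 200 uM, gain or loss versus DMSO baseline.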
SMILES,outcome,AC50
NC(=O)c1ccc(-c2nc(-c3ccc4c(c3)OCO4)c(-c3ccccn3)[nH]2)cc1,inactive,–
COc1ccc2[nH]c([S@@](=O)Cc3ncc(C)c(OC)c3C)nc2c1,–,48.1 µM (active)
Oc1cc(O)c2c(c1)O[C@H](c1ccc(O)c(O)c1)[C@@H](O)C2,–,167 µM (active)
Nc1cccc2c1C(=O)N(C1CCC(=O)NC1=O)C2=O (configuration not stated),–,0.272 µM (active)
c1cc(-c2cnn3cc(-c4ccc(OCCN5CCCCC5)cc4)cnc23)ccn1,–,20 µM (active)

# Test system: not listed separately
# Assay: IUF_NPC1_cytotoxicity_72hr: Cytotoxicity Assessment at 72 hours in the Leibniz Research Institute for Environmental Medicine (IUF) Neural Progenitor Cell Proliferation Assay (NPC1) (AID 2284332);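 further: rising LDH signal means more cytotoxicity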
# Settings: not given
# Method in brief: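 Spheres of primary human neural progenitors are plated one per well on day 0 in growth-factor medium and dosed at once. After three days at 37C, supernatant LDH is measured fluorimetrically via resazurin reduction.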
row,SMILES,outcome
1,BrC1CC(Br)CC(Br)CC(Br)CC(Br)CC(Br)C1 (configuration not stated),inactive
2,CC(CNC(=S)[S-])NC(=S)[S-].[Zn+2] (configuration not stated),inactive
3,CC(=O)N[C@@H](CC(=O)O)C(=O)O,inactive
4,CC(C)c1nn(C(=O)NC(C)(C)C)c(=O)n1N,inactive
5,Cc1[nH]n(C)c(=O)c1C(=O)c1ccc(C(F)(F)F)cc1S(C)(=O)=O,inactive
6,CCCCOCCOP(=O)(O)OCCOCCCC,inactive
7,CCCCCC(C)(CC)C(=O)NC (configuration not stated),inactive
8,C[C@@H]1CCO[C@H]2Cn3cc(C(=O)NCc4ccc(F)cc4F)c(=O)c(O)c3C(=O)N12,inactive
9,CN(C)CCCn1cc(C2=C(c3c[nH]c4ccccc34)C(=O)NC2=O)c2ccccc21,inactive
10,CCCCCC=C(C)C(CC)CCO (configuration not stated),inactive
11,C[C@@H]1CC[C@@H](C(C)(C)O)[C@H](O)C1,inactive
12,CC(C)O,inactive

# Test system: not listed separately
# Assay: CCTE_Mundy_HCI_iCellGluta_NOG_NeuronCount: CCTE's Neurite Outgrowth Assay in iCellGluta cells for Neuron Count, Mundy Lab (AID 2284340);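 further: cells fixed about 48 h after compound addition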
# Settings: not given
# Method in brief: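 Neuron count read by automated high-content imaging of Hoechst 33342 and betaIII-tubulin/Alexa Fluor-488 labelling in human iPSC glutamatergic neurons. Activity fitted relative to DMSO.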
SMILES,AC50,outcome
BrC1CC(Br)CC(Br)CC(Br)CC(Br)CC(Br)C1 (configuration not stated),4.56 µM (active),–
CC(CNC(=S)[S-])NC(=S)[S-].[Zn+2] (configuration not stated),12.7 µM (active),–
CC(=O)N[C@@H](CC(=O)O)C(=O)O,–,inactive
CC(C)c1nn(C(=O)NC(C)(C)C)c(=O)n1N,–,inactive
Cc1[nH]n(C)c(=O)c1C(=O)c1ccc(C(F)(F)F)cc1S(C)(=O)=O,–,inactive
CCCCCC(C)(CC)C(=O)NC (configuration not stated),–,inactive
C[C@@H]1CCO[C@H]2Cn3cc(C(=O)NCc4ccc(F)cc4F)c(=O)c(O)c3C(=O)N12,–,inactive
CCCCCC=C(C)C(CC)CCO (configuration not stated),–,inactive
CCc1ccccc1,–,inactive
C[C@@H]1CC[C@@H](C(C)(C)O)[C@H](O)C1,–,inactive
CC(C)O,–,inactive

# Test system: SRY-box transcription factor 17 (SOX17) Protein Expression, Deisenroth Lab, SOX17 (gene 64321)
# Assay: CCTE_Deisenroth_DEVTOX-GLR_legacy_Sox17: (Legacy) CCTE's DevTox GLR-Endo Assay Evaluation of SRY-box transcription factor 17 (SOX17) Protein Expression, Deisenroth Lab (AID 2284341; active means hit-call score of the fitted dose curve at least 0.9, where 1 is the maximum; inactive means score below 0.9)
# Settings: actives raise or lower the signal
# Method in brief: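 Endoderm-differentiation readout in RUES2-GLR human pluripotent cells at 48 h, concentrations spanning 1 nM - 200 uM. Sox17-positive cells divided by total cell count; gain or loss relative to DMSO solvent control, n=4 experimental replicates.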
SMILES,outcome,AC50
NC(=O)c1ccc(-c2nc(-c3ccc4c(c3)OCO4)c(-c3ccccn3)[nH]2)cc1,inactive,–
Oc1cc(O)c2c(c1)O[C@H](c1ccc(O)c(O)c1)[C@@H](O)C2,–,144 µM (active)
Nc1cccc2c1C(=O)N(C1CCC(=O)NC1=O)C2=O (configuration not stated),–,0.067 µM (active)
c1cc(-c2cnn3cc(-c4ccc(OCCN5CCCCC5)cc4)cnc23)ccn1,–,24.6 µM (active)

# Test system: not listed separately
# Assay: CCTE_Mundy_HCI_iCellGluta_NOG_NeuriteCount: CCTE's Neurite Outgrowth Assay in iCellGluta cells for Neurite Count, Mundy Lab (AID 2284342);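 further: chemical exposure about 48 hours starting 2 hours after plating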
# Settings: not given
SMILES,AC50,outcome
BrC1CC(Br)CC(Br)CC(Br)CC(Br)CC(Br)C1 (configuration not stated),4.69 µM (active),–
CC(CNC(=S)[S-])NC(=S)[S-].[Zn+2] (configuration not stated),21.2 µM (active),–
CC(=O)N[C@@H](CC(=O)O)C(=O)O,–,inactive
Cc1[nH]n(C)c(=O)c1C(=O)c1ccc(C(F)(F)F)cc1S(C)(=O)=O,–,inactive
O=C(CC(=O)C(F)(F)F)C(F)(F)F,–,inactive
CCCCCC(C)(CC)C(=O)NC (configuration not stated),–,inactive
CCCCCC=C(C)C(CC)CCO (configuration not stated),–,inactive
C[C@@H]1CC[C@@H](C(C)(C)O)[C@H](O)C1,–,inactive
CC(C)O,–,inactive

# Test system: SRY-box transcription factor 2 (SOX2) Protein Expression, Deisenroth Lab, SOX2 (gene 6657)
# Assay: CCTE_Deisenroth_DEVTOX-GLR_legacy_Sox2: (Legacy) CCTE's DevTox GLR-Endo Assay Evaluation of SRY-box transcription factor 2 (SOX2) Protein Expression, Deisenroth Lab (AID 2284346; active means hit-call score of the fitted dose curve at least 0.9, where 1 is the maximum; inactive means score below 0.9)
# Settings: not given
# Method: CCTE_Deisenroth_DEVTOX-GLR_legacy assay is a cell-based, multiplex-readout assay that uses RUES2-GLR, a human pluripotent cell line, with measurements taken at 48 hours after chemical dosing in a 384-well microplateCCTE_Deisenroth_DEVTOX-GLR_legacy_Sox2 is one of 4 assay components calculated from the CCTE_Deisenroth_DEVTOX-GLR_legacy assay that measures an increase in the percentage of cells in an ectodermal or pluripotent state. It is designed to make measurements of inducible reporter a form of fluorescent protein induction as detected with optical fluorescence microscopy. Percentage Sox2+ cells are determined by calculating the number of Sox2+ cells divided by cell count. A cell is Sox2+ if the cell Sox2 mean intensity is 5x BMAD above the directed endoderm control median cell Sox2 mean. The assay endpoint was analyzed with bidirectional fitting with the 0.2% DMSO control median percent Sox2 in the CCTE_Deisenroth_DEVTOX-GLR_Endo assay subtracted.Data from the assay component CCTE_Deisenroth_DEVTOX-GLR_legacy_Sox2 was analyzed into 1 assay endpoint. This assay endpoint, CCTE_Deisenroth_DEVTOX-GLR_legacy_Sox2, was analyzed in the positive analysis fitting direction relative to DMSO as the negative control and baseline activity. Using a type of inducible reporter, gain-of-signal activity can be used to understand changes in gene expression. Furthermore, this assay endpoint can be referred to as a secondary readout, because this assay has produced multiple assay endpoints where this one serves as a measure of pluripotency or ectoderm differentiation. To generalize the intended target to other relatable targets, this assay endpoint is annotated to the transcription factor intended target family, where the subfamily is SRY-related HMG-box.
# (§1) All assay protocols are aligned to the DevTox GLR-Endo assay workflow. Cells are seeded into 384-well microplates for 24 hours prior to initiating differentiation in defined media for a total duration of 48 hours. A total of two chemical exposures are administered in 24-hour intervals during the 48-hour differentiation period. At the assay termination point, cells are fixed and stained with a fluorescent dye demarcating the nucleus. High-content imaging is used to acquire brightfield and fluorescent channel images across 5 fields per well. Cell identification and mean biomarker fluorescence intensities are calculated with image analysis software to determine the total cell counts for viability assessment and the biomarker expression frequency for each lineage-dependent assay. A typical experimental design tests a 10-point concentration series (1 nM - 200 uM) for 28 compounds in single technical replicate. Assay plate controls include non-differentiated pluripotent cells (baseline control), lineage-specific differentiated cells (differentiation control), and DMSO solvent exposed differentiated cells (solvent control). Experiments typically comprise a minimum of four experimental replicates (n=4).
SMILES,outcome,AC50
NC(=O)c1ccc(-c2nc(-c3ccc4c(c3)OCO4)c(-c3ccccn3)[nH]2)cc1,inactive,–
COc1ccc2[nH]c([S@@](=O)Cc3ncc(C)c(OC)c3C)nc2c1,–,56.1 µM (active)
Oc1cc(O)c2c(c1)O[C@H](c1ccc(O)c(O)c1)[C@@H](O)C2,inactive,–
Nc1cccc2c1C(=O)N(C1CCC(=O)NC1=O)C2=O (configuration not stated),–,155 µM (active)
c1cc(-c2cnn3cc(-c4ccc(OCCN5CCCCC5)cc4)cnc23)ccn1,–,5.11 µM (active)

# Test system: SRY-box transcription factor 2 (SOX2) Protein Expression, Deisenroth Lab, SOX2 (gene 6657)
# Assay: CCTE_Deisenroth_DEVTOX-GLR_Endo_SOX2: CCTE's DevTox GLR-Endo Assay Evaluation of SRY-box transcription factor 2 (SOX2) Protein Expression, Deisenroth Lab (AID 2284412)
# Settings: not given
# Method in brief: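 RUES2-GLR human pluripotent cells were seeded 24 h, then differentiated 48 h with two chemical exposures 24 h apart. Cells were fixed, nuclei stained and imaged by high-content microscopy. Endpoint is %SOX2+ cells over cell count, minus 0.2% DMSO control; 10-point series 1 nM–200 uM.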
SMILES,AC50,outcome
COc1ccc2[nH]c([S@@](=O)Cc3ncc(C)c(OC)c3C)nc2c1,83.8 µM (active),–
Oc1cc(O)c2c(c1)O[C@H](c1ccc(O)c(O)c1)[C@@H](O)C2,–,inactive
c1cc(-c2cnn3cc(-c4ccc(OCCN5CCCCC5)cc4)cnc23)ccn1,30.1 µM (active),–

# Test system: SRY-box transcription factor 17 (SOX17) Protein Expression, Deisenroth Lab, SOX17 (gene 64321)
# Assay: CCTE_Deisenroth_DEVTOX-GLR_Endo_SOX17: CCTE's DevTox GLR-Endo Assay Evaluation of SRY-box transcription factor 17 (SOX17) Protein Expression, Deisenroth Lab (AID 2284413; active means hit-call score of the fitted dose curve at least 0.9, where 1 is the maximum; inactive means score below 0.9)
# Settings: not given
# Method: CCTE_Deisenroth_DEVTOX-GLR_Endo assay is a cell-based, multiplex-readout assay that uses RUES2-GLR, a human pluripotent cell line, with measurements taken at 48 hours after chemical dosing in a 384-well microplateCCTE_Deisenroth_DEVTOX-GLR_Endo_SOX17 is 1 of 4 assay components calculated from the CCTE_Deisenroth_DEVTOX-GLR_Endo assay and it measures the percentage of cells in an endoderm state. Using a type of inducible fluorescent protein reporter, gain-of-signal activity can be used to understand changes in gene expression with fluorescent microscopy. The percentage of SOX17+ cells are determined by calculating the number of SOX17+ cells divided by the cell count. To generalize the intended target to other relatable targets, this assay component is annotated to the transcription factor intended target family, where the subfamily is SRY-related HMG-box.Data from the assay component CCTE_Deisenroth_DEVTOX-GLR_Endo_SOX17 was analyzed as 1 assay endpoint. The endpoint is the percent change in SOX17+ cell population relative to the 0.2% DMSO control in the CCTE_Deisenroth_DEVTOX-GLR_Endo assay. This assay endpoint can be referred to as a primary readout since this assay has produced multiple assay endpoints where this one serves as a measure of endoderm differentiation.
# as §1
row,SMILES,AC50
1,COc1ccc2[nH]c([S@@](=O)Cc3ncc(C)c(OC)c3C)nc2c1,33.8 µM (active)
2,Oc1cc(O)c2c(c1)O[C@H](c1ccc(O)c(O)c1)[C@@H](O)C2,146 µM (active)
3,Nc1cccc2c1C(=O)N(C1CCC(=O)NC1=O)C2=O (configuration not stated),0.0587 µM (active)
4,c1cc(-c2cnn3cc(-c4ccc(OCCN5CCCCC5)cc4)cnc23)ccn1,24.1 µM (active)

# Test system: Brachyury (BRA) Protein Expression, TBXT (gene 6862)
# Assay: CCTE_Deisenroth_DEVTOX-GLR_Endo_BRA: CCTE's DevTox GLR-Endo Assay Evaluation of Brachyury (BRA) Protein Expression, Deisenroth Lab (AID 2284417; active means hit-call score of the fitted dose curve at least 0.9, where 1 is the maximum; inactive means score below 0.9)
# Settings: not given
# Method in brief: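 Read-out: BRA+ cell count divided by total cell count by high-content imaging (5 fields per well), expressed relative to 0.2% DMSO solvent control. RUES2-GLR cells dosed twice over a 48 h differentiation; concentrations 1 nM - 200 uM.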
row,SMILES,AC50
1,COc1ccc2[nH]c([S@@](=O)Cc3ncc(C)c(OC)c3C)nc2c1,70.6 µM (active)
2,Oc1cc(O)c2c(c1)O[C@H](c1ccc(O)c(O)c1)[C@@H](O)C2,0.000133 µM (active)
3,Nc1cccc2c1C(=O)N(C1CCC(=O)NC1=O)C2=O (configuration not stated),29.5 µM (active)
4,c1cc(-c2cnn3cc(-c4ccc(OCCN5CCCCC5)cc4)cnc23)ccn1,1.44 µM (active)
